Three compounds from PubChem BioAssay (EPA / NIEHS) can be followed below.

Molecules are shown by their SMILES. Calls of active or inactive are those of the source. The calls were made as follows: active = hit-call score of the fitted dose curve at least 0.9, where 1 is the maximum; inactive = score below 0.9.

What all share (conditions): mRNA level, 48 h; actives raise or lower the signal
Read-out in test [1]: Bcl-2 (BID) gene, BID (gene 637)
Kind of test: LTEA_HepaRG_BID: Life Technologies and Expression Analysis (LTEA) Assay for Bcl-2 (BID) gene using HepaRG (AID 2283476). In short, it runs like this: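 Gene expression by qRT-PCR in HepaRG cells after 48 h exposure, duplicate wells, eight half-log concentrations topping at 100 uM in 0.5% DMSO. Normalized to ACTB, GAPDH, POLR2A; bidirectional fitting relative to DMSO.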

Read-out in a further test: Caspase-3 (Homo sapiens) (UniProt P42574)
As to the kind of experiment: LTEA_HepaRG_CASP3: Life Technologies and Expression Analysis (LTEA) Assay for cysteine-aspartic acid protease (CASP3) using HepaRG (AID 2283477). In short, it runs like this:
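In HepaRG liver cells dosed for 48 h at up to 100 uM (eight-point, duplicate), CASP3 expression changes are scored by qRT-PCR. Activity is fitted in both directions with 0.5% DMSO as baseline.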

Read-out in test [2]: Cytochrome P450 (CYP24A1), CYP24A1 (gene 1591)
Kind of test: LTEA_HepaRG_CYP24A1: Life Technologies and Expression Analysis (LTEA) Assay for Cytochrome P450 (CYP24A1) using HepaRG (AID 2283478). In short, it runs like this:
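Human liver HepaRG cultures receive each chemical for 48 h across an eight-point half-log series topping at 100 uM in 0.5% DMSO. Induction or suppression of CYP24A1 mRNA is scored relative to vehicle after housekeeping-gene normalization.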

Read-out in test [3]: Cytochrome P450 (CYP1A2), CYP1A2 (gene 1544)
As to the kind of experiment: LTEA_HepaRG_CYP1A2: Life Technologies and Expression Analysis (LTEA) Assay for Cytochrome P450 (CYP1A2) using HepaRG (AID 2283479). Put shortly:
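Assesses CYP1A2 mRNA in human HepaRG liver cells after 48 h chemical exposure at up to 100 uM. Values come from qRT-PCR with bidirectional curve fitting relative to DMSO.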

Read-out in test [4]: cysteine-aspartic acid protease (CASP8), CASP8 (gene 841)
Kind of test: LTEA_HepaRG_CASP8: Life Technologies and Expression Analysis (LTEA) Assay for cysteine-aspartic acid protease (CASP8) using HepaRG (AID 2283480). Put shortly: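 Differentiated HepaRG cells in serum-free induction medium, 48 h exposure, eight-point half-log series from 100 uM in 0.5% DMSO, duplicates. CASP8 mRNA by qRT-PCR, normalized to ACTB, GAPDH, POLR2A; bidirectional fit versus DMSO.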

Read-out in test [5]: Cytochrome P450 (CYP2B6), CYP2B6 (gene 1555)
Kind of test: LTEA_HepaRG_CYP2B6: Life Technologies and Expression Analysis (LTEA) Assay for Cytochrome P450 (CYP2B6) using HepaRG (AID 2283481). In short, it runs like this: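 Using 48 h treatment of HepaRG cells in serum-free induction medium, concentrations spanned half-log steps from 100 uM in 0.5% DMSO vehicle. CYP2B6 mRNA induction or loss is scored by qRT-PCR against DMSO.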

Read-out in test [6]: Cytochrome P450 2C19 (Homo sapiens) (UniProt P33261)
Kind of test: LTEA_HepaRG_CYP2C19: Life Technologies and Expression Analysis (LTEA) Assay for CYP2C19 using HepaRG (AID 2283482). In short, it runs like this: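 Human HepaRG liver cells received test chemicals for 48 h (highest 100 uM, half-log dilutions in 0.5% DMSO). CYP2C19 mRNA induction or loss is read by multiplexed qRT-PCR and fitted in both directions versus vehicle.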

Read-out in another test: CYP2C8 (gene 1558)
As to the kind of experiment: LTEA_HepaRG_CYP2C8: Life Technologies and Expression Analysis (LTEA) Assay for CYP2C8 using HepaRG (AID 2283483). Put shortly:
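Differentiated HepaRG cells in serum-free induction medium exposed 48 h in duplicate to 8 half-log concentrations from 100 uM in 0.5% DMSO. CYP2C8 mRNA by qRT-PCR normalized to ACTB, GAPDH, POLR2A; bidirectional fit versus DMSO.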

Read-out in a further test: CYP2C9 (gene 1559)
As to the kind of experiment: LTEA_HepaRG_CYP2C9: Life Technologies and Expression Analysis (LTEA) Assay for CYP2C9 using HepaRG (AID 2283484). In short, it runs like this:
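Differentiated human HepaRG cells in serum-free induction medium were exposed 48 h to chemicals in 8-point half-log series from 100 uM (0.5% DMSO), in duplicate. CYP2C9 mRNA was measured by qRT-PCR, normalized to ACTB/GAPDH/POLR2A, with bidirectional fitting versus DMSO.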

Read-out in the next test: CYP2E1 (gene 1571)
Kind of test: LTEA_HepaRG_CYP2E1: Life Technologies and Expression Analysis (LTEA) Assay for CYP2E1 using HepaRG (AID 2283485). Put shortly: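 HepaRG cells, plated 48 h, then exposed 48 h in serum-free induction medium to eight half-log concentrations from 100 uM in 0.5% DMSO, duplicate. CYP2E1 mRNA by qRT-PCR, normalized to ACTB/GAPDH/POLR2A; bidirectional fit versus DMSO.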

Read-out in the next test: CYP4A11 (gene 1579)
Kind of test: LTEA_HepaRG_CYP4A11: Life Technologies and Expression Analysis (LTEA) Assay for CYP4A11 using HepaRG (AID 2283486). In short, it runs like this:
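Readout is CYP4A11 mRNA induction or suppression (qRT-PCR, ACTB/GAPDH/POLR2A normalization) in human HepaRG cells after 48 h chemical treatment, concentrations to 100 uM in 0.5% DMSO, fitted bidirectionally against vehicle.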

Read-out in test [7]: Cytochrome P450 3A4 (Homo sapiens) (UniProt P08684)
Kind of test: LTEA_HepaRG_CYP3A4: Life Technologies and Expression Analysis (LTEA) Assay for CYP3A4 using HepaRG (AID 2283487). In short, it runs like this:
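In a human hepatic line (HepaRG), duplicate wells were treated 48 h with up to 100 uM chemical in half-log dilutions. Endpoint: CYP3A4 mRNA induction or loss relative to 0.5% DMSO vehicle, by qRT-PCR.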

Read-out in test [8]: DNA damage-inducible transcript 3 (DDIT3), DDIT3 (gene 1649)
As to the kind of experiment: LTEA_HepaRG_DDIT3: Life Technologies and Expression Analysis (LTEA) Assay for DNA damage-inducible transcript 3 (DDIT3) using HepaRG (AID 2283488). In short, it runs like this: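 HepaRG cells, 48 h after plating, exposed 48 h in serum-free induction medium to 8 half-log concentrations up to 100 uM in 0.5% DMSO, in duplicate. DDIT3 mRNA measured by TaqMan qRT-PCR, normalized to ACTB, GAPDH and POLR2A. Fitted bidirectionally against DMSO.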

Read-out in test [9]: Pro-epidermal growth factor (Homo sapiens) (UniProt P01133)
Kind of test: LTEA_HepaRG_EGF: Life Technologies and Expression Analysis (LTEA) Assay for Epidermal growth factor (EGF) using HepaRG (AID 2283489). In short, it runs like this: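 EGF expression changes in human HepaRG cells are scored by bidirectional fitting relative to 0.5% DMSO controls. Chemicals are tested at eight half-log concentrations up to 100 uM for 48 h in serum-free induction medium.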

Read-out in test [10]: Ezrin (EZR), EZR (gene 7430)
Kind of test: LTEA_HepaRG_EZR: Life Technologies and Expression Analysis (LTEA) Assay for Ezrin (EZR) using HepaRG (AID 2283491). Put shortly:
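Gain or loss of EZR mRNA is scored relative to 0.5% DMSO in human HepaRG cultures treated 48 h with test chemicals in duplicate, eight half-log concentrations from 100 uM.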

Read-out in a further test: CYP3A5 (gene 1577)
As to the kind of experiment: LTEA_HepaRG_CYP3A5: Life Technologies and Expression Analysis (LTEA) Assay for CYP3A5 using HepaRG (AID 2283493). In short, it runs like this: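 HepaRG cells, plated 48 h then in serum-free induction medium, dosed in duplicate for 48 h with eight half-log concentrations up to 100 uM in 0.5% DMSO. Gene mRNA by Fluidigm TaqMan qRT-PCR, normalized to ACTB, GAPDH, POLR2A.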

Read-out in test [11]: Fatty Acid-Binding Protein 1 (FABP1), FABP1 (gene 2168)
Kind of test: LTEA_HepaRG_FABP1: Life Technologies and Expression Analysis (LTEA) Assay for Fatty Acid-Binding Protein 1 (FABP1) using HepaRG (AID 2283494). Put shortly:
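Differentiated human HepaRG cells exposed 48 h in serum-free induction medium to eight half-log concentrations up to 100 uM (0.5% DMSO), duplicate. FABP1 mRNA by qRT-PCR, normalised to ACTB, GAPDH, POLR2A; bidirectional fitting against DMSO.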

Read-out in test [12]: Cytochrome P450 4A22 (Homo sapiens) (UniProt Q5TCH4)
As to the kind of experiment: LTEA_HepaRG_CYP4A22: Life Technologies and Expression Analysis (LTEA) Assay for Cytochrome P450 4A22 (CYP4A22) using HepaRG (AID 2283495). Put shortly:
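Cryopreserved HepaRG cells, plated and cultured 48 h, then switched to serum-free induction medium and treated 48 h (duplicates, up to 100 uM, half-log steps, 0.5% DMSO). Expression change of CYP4A22 was fitted bidirectionally against vehicle.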

Read-out in test [13]: Cytochrome P450 3A7 (Homo sapiens) (UniProt P24462)
Kind of test: LTEA_HepaRG_CYP3A7: Life Technologies and Expression Analysis (LTEA) Assay for CYP3A7 using HepaRG (AID 2283492). Put shortly:
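Cells were thawed, plated, cultured 48 h, then treated for a further 48 h with chemicals (eight-point half-log series from 100 uM, 0.5% DMSO). RNA was isolated and CYP3A7 expression quantified by qRT-PCR normalised to ACTB, GAPDH and POLR2A.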

Read-out in test [14]: Early growth response protein 1 (EGR1) transcription factor, EGR1 (gene 1958)
Kind of test: LTEA_HepaRG_EGR1: Life Technologies and Expression Analysis (LTEA) Assay for Early growth response protein 1 (EGR1) transcription factor using HepaRG (AID 2283490). Put shortly:
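Differentiated HepaRG cells in serum-free induction medium exposed 48 hours, duplicate, to 8 half-log concentrations up to 100 uM in 0.5% DMSO. EGR1 mRNA measured by TaqMan qRT-PCR, normalized to ACTB, GAPDH, POLR2A; bidirectional fit versus DMSO.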

Chain of Cytochrome P450 3A4 (Homo sapiens) (P08684 whole entry, looked up): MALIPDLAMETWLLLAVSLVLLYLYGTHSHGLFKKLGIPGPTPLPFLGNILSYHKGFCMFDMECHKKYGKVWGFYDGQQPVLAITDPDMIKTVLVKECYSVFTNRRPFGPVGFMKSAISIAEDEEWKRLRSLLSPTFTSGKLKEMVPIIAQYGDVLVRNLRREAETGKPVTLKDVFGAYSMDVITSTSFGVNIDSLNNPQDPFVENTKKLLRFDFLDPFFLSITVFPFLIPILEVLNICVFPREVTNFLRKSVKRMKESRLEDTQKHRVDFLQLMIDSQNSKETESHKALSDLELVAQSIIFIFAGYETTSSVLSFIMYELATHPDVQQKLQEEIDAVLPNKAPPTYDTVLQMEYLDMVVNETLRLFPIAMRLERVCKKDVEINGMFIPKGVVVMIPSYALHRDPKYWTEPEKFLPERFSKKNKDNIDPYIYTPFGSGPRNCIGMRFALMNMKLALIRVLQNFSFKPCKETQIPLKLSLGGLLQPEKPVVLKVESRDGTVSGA
Chain of Cytochrome P450 2C19 (Homo sapiens) (P33261 whole entry, looked up): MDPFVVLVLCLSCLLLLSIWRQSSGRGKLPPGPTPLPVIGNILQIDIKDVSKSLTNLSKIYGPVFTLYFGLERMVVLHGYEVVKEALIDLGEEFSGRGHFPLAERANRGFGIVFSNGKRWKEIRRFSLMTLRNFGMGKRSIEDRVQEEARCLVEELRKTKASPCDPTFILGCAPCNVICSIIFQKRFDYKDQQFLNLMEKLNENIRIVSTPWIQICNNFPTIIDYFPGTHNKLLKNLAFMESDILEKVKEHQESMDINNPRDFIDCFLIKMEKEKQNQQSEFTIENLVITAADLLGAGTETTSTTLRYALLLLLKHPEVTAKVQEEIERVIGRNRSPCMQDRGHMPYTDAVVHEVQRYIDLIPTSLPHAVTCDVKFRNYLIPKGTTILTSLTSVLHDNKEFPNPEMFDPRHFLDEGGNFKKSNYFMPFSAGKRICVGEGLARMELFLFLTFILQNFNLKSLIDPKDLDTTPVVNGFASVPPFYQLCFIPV
Chain of Caspase-3 (Homo sapiens) (P42574 whole entry, looked up): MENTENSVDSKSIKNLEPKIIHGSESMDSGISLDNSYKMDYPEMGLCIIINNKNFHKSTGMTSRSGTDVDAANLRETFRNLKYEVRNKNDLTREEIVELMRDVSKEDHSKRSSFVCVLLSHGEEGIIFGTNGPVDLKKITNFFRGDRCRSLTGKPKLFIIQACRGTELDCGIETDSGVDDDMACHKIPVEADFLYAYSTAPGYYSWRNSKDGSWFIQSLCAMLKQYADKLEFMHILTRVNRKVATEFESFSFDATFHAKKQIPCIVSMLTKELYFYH
Chain of Cytochrome P450 3A7 (Homo sapiens) (P24462 whole entry, looked up): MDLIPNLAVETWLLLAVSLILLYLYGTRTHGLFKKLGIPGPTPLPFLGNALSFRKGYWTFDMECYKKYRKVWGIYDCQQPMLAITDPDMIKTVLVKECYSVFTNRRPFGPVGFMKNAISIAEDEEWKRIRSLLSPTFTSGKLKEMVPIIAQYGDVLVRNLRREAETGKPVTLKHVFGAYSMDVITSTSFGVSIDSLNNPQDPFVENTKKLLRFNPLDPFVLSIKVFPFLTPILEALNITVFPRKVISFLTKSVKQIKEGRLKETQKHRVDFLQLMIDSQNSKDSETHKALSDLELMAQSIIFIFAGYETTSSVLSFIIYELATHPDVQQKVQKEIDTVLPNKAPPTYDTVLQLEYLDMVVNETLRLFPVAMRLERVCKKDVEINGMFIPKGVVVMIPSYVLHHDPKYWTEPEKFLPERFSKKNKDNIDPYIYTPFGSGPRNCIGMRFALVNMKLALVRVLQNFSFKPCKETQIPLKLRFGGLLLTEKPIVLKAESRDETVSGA

With `COC(=O)c1c(C(F)F)nc(C(F)(F)F)c(C2=NCCS2)c1CC(C)C`, the compound was called inactive (in [1]; with Caspase-3 (Homo sapiens); in test [2]; in test [4]; with CYP2C9 (gene 1559); with CYP4A11 (gene 1579)). Moreover, the result (in test [8]; in test [9]; in test [10]; with CYP3A5 (gene 1577); in [11]; in test [12]) was inactive. In addition, the AC50 in test [3] is 50 µM (active); in [5], 19.7 µM (active); in test [6], 50 µM (active); with CYP2C8 (gene 1558), 50 µM (active); with CYP2E1 (gene 1571), 10.3 µM (active); in [7] it was 4.46 µM (active).
Turning to `CCOc1nc(C(Cl)(Cl)Cl)ns1`, the concentration at half-maximal activity (AC50) is 1.33 µM (active) in test [1]; 1.05 µM (active) in the test with Caspase-3 (Homo sapiens); 1.93 µM (active) in [2]; 0.939 µM (active) in test [3]; 1.08 µM (active) in test [4]; 1.28 µM (active) in [5]. For the same compound, the AC50 in [6] was 14.9 µM (active); in the test with CYP2C8 (gene 1558) it was 1.14 µM (active); in the test with CYP4A11 (gene 1579), 1.12 µM (active); in test [8] it was 1.61 µM (active); in test [13] it was 2.43 µM (active). Further, the compound was classed as inactive (with CYP2C9 (gene 1559); with CYP2E1 (gene 1571); in [7]; in [10]; in the test with CYP3A5 (gene 1577); in [11]).
For the compound `Clc1cccc(C(Cl)(Cl)Cl)n1`, the compound was classed as inactive (in test [1]; with Caspase-3 (Homo sapiens); in test [2]; in [3]; in test [4]; in test [6]). Besides, the outcome (with CYP2C8 (gene 1558); with CYP2C9 (gene 1559); with CYP2E1 (gene 1571); in the test with CYP4A11 (gene 1579); in test [7]; in test [8]) was inactive. The call (in test [9]; in test [14]; in test [10]; with CYP3A5 (gene 1577); in [11]; in test [12]) was inactive. Moreover, in [5], the AC50 was 2.9 µM (active).

A word on the AC50: it is the concentration giving half of the maximal activity seen.
